Data from PubChem BioAssay (NCATS).
Unmarked numbers belong to inactive results. Results filed as inconclusive are left out. Where a call stands in place of a potency, no number is given. Active and inactive are the calls of the source. Unless noted, calls follow the shape of the dose curve; as a rule, active = well fitted curve in the direction sought with a large enough effect; inconclusive = small, poorly fitted or top-dose-only effect, or another doubt; inactive = no such curve, though single readings can be large; an effect the other way counts as inactive or inconclusive.

Assays:
[1] = biological target: 3',5'-cyclic-AMP phosphodiesterase 4B (Homo sapiens) (UniProt Q07343); experiment: qHTS Assay for Inhibitors of PDE-IV (AID 607; active = well fitted activation curve with a large enough effect in the main read-out, with a control signal flat, not every such curve was filed as active)
Chain of 3',5'-cyclic-AMP phosphodiesterase 4B (Homo sapiens) (Q07343 whole entry, looked up): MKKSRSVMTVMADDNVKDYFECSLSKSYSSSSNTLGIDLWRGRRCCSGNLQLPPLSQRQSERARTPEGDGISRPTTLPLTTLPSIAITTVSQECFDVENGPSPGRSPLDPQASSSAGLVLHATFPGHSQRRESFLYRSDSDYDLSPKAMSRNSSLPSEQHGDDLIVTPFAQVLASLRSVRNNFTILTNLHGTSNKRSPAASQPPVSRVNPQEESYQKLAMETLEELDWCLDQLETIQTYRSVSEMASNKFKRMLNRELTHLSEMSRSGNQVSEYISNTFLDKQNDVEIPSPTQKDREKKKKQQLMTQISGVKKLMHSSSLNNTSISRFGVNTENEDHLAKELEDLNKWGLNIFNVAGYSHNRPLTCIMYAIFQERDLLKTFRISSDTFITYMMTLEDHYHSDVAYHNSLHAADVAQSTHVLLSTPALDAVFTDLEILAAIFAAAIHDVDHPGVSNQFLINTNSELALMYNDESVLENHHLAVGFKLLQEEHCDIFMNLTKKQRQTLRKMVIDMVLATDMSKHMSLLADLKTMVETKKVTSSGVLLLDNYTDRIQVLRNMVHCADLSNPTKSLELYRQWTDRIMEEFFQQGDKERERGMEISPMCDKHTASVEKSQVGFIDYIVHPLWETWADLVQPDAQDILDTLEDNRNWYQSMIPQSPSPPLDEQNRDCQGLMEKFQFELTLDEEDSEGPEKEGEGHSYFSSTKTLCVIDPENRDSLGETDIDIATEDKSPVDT
Outline: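 HEK293 ACTOne cells with CNG channel (1000/well), endogenous PDE4; membrane potential dye, compounds up to 22.9 uM final. Fluorescence Ex 535/Em 590; RO 20-1724 (100 uM final) as reference.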

[2] = biological target: Guanine nucleotide-binding protein G(i) subunit alpha-1 (Homo sapiens) (UniProt P63096); experiment: qHTS Assay for Inhibitors of RGS12 GoLoco Motif Activity (Green Fluorophore) (AID 879);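 also: negative values mean loss of peptide binding seen as reduced polarization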
Chain of Guanine nucleotide-binding protein G(i) subunit alpha-1 (Homo sapiens) (P63096 whole entry, looked up): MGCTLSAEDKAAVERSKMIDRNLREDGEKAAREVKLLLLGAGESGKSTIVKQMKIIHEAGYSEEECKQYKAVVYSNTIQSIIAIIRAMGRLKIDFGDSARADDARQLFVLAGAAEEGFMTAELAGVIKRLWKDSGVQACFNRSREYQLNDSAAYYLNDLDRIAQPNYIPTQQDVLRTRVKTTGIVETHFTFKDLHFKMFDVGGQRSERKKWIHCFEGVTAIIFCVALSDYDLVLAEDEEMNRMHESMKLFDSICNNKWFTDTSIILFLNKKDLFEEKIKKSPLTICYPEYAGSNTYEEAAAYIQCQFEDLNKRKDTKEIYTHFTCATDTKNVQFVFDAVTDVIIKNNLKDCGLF
Outline: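 A drop in FITC polarization marked displacement of the FITC-tagged RGS12 GoLoco peptide (10 nM) from Gαi1 (50 nM). Compounds were incubated 10 min at room temperature in Tris pH 7.5 buffer containing 150 mM NaCl, 0.1 mM GDP and 0.05% NP40; unlabeled peptide titration served as control.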

[3] = biological target: Cytochrome P450 3A4 (Homo sapiens) (UniProt P08684); experiment: qHTS Assay for Activators of Cytochrome P450 3A4 (AID 885); also: nearly all actives have a fitted effect of over 65% in size
Chain of Cytochrome P450 3A4 (Homo sapiens) (P08684 whole entry, looked up): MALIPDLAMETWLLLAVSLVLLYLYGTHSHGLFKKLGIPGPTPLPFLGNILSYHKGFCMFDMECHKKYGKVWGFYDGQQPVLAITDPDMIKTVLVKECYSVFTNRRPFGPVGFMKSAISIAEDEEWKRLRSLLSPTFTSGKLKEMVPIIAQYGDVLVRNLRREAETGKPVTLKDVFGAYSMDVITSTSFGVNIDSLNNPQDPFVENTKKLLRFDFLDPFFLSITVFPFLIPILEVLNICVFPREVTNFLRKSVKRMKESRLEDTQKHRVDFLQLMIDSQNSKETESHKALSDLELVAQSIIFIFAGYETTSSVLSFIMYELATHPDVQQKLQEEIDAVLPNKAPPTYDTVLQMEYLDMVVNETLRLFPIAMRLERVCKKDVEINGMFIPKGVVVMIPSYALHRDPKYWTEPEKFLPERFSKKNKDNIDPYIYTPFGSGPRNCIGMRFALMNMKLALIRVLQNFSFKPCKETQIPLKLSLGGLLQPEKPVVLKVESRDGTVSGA
Outline: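 Human CYP3A4 dealkylates Luciferin-PPXE to luciferin, which luciferase detection converts to light. Substrate was at its KM (25uM), buffer 200mM KPO4, reaction 60 min at RT.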

[4] = Cellular Toxicity (caspase-3) HepG2 (AID 654);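 also: cells exposed to compound for 16 hours before reading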
Outline: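 Caspase 3/7 activation is measured as a luminescence increase (aminoluciferin substrate) after 16 h compound exposure of human hepatocarcinoma HepG2 cells. AC50 values are Hill fits, scaled between DMSO baseline and 100 uM tamoxifen stimulation.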

[5] = Cellular Toxicity (caspase-3) Jurkat (AID 655); conditions: Jurkat caspase-3 activation, luminescence, DMSO = 0%, tamoxifen = 100%; at 92.2 µM (top of the series);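 also: cells exposed to compound for 16 h at 37 °C before reading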
Outline: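 qHTS in human Jurkat T-cell leukemia line: 16 hr compound treatment at 37 °C, caspase-3/7 activity measured by Caspase-Glo luminescence. AC50 derived from Hill equation.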

[6] = Cellular Toxicity (caspase-3) HUV-EC-C (AID 656)
Outline: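 Concentration-dependent caspase 3/7 induction was assessed in HUV-EC-C cells exposed for 16 hours. Data scaled between DMSO and tamoxifen (100 uM) controls.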

[7] = Cellular Toxicity (caspase-3) SHSY5Y (AID 657);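 also: cells exposed to compound for 16 hours at 37 °C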
Outline: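 Readout: caspase-cleaved peptide-aminoluciferin substrate driving luciferase light in SH-SY5Y neuroblastoma cells after 16 h treatment. Response normalized to DMSO and 10 uM staurosporine controls.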

[8] = Cellular Toxicity (caspase-3) BJ (AID 658)
Outline: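 Plated BJ cells (1000/well) rested 5 hr, received compound for 16 hr at 37 °C, then Caspase-Glo 3/7 reagent for 1 hr at room temperature before luminescence reading.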

[9] = Cellular Toxicity (caspase-3) MRC-5 (AID 659)
Outline: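 Apoptosis readout in MRC-5 cells: luciferase light generated after caspase 3/7 cleaves a peptide-aminoluciferin substrate, measured post 16 hr compound incubation at 37 °C.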

[10] = Cellular Toxicity (caspase-3) Mesangial (AID 660);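 also: combined caspase 3 and 7 activity read by Caspase-Glo luminescence; cells exposed to compound for 16 h before the caspase read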
Outline: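 Caspase 3/7 activation measured by Caspase-Glo 3/7 luminescence (20 min, room temperature) following 16 h exposure of mesangial cells (1000/well); AC50 from Hill-equation fit, normalized to DMSO and 100 uM tamoxifen.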

[11] = Cellular Toxicity (caspase-3) SK-N-SH (AID 661)
Outline: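 Caspase 3/7 activation was read by luminogenic substrate cleavage after 16 hour treatment of SK-N-SH cells. Signal was scaled between DMSO and 10 uM staurosporine, and concentration-response data were fitted with the Hill equation for AC50.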

[12] = Cellular Toxicity (caspase-3) H-4-II-E (AID 663); conditions: Potency: caspase-3 activation;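 also: cells exposed to compound for 16 hr before readout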
Outline: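 Caspase 3/7 activation measured in H-4-II-E cells in complete culture medium after 16 hr treatment at 37 °C, using luciferase-coupled substrate readout; AC50 values come from Hill-equation fits of normalized concentration-response data.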

[13] = Cellular Toxicity (caspase-3) Hek293 (AID 664);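 also: cells exposed to compound for 16 h at 37 °C before readout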
Outline: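 Concentration-response qHTS: caspase 3/7 activation measured by luminescent aminoluciferin substrate cleavage after 16 h compound exposure of Hek 293 cells. AC50 from Hill equation, with DMSO as basal and 100 uM tamoxifen as 100%.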

[14] = Cellular Toxicity (caspase-3) N2a (AID 665);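 also: compound exposure lasted 16 h at 37 °C before readout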
Outline: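 Caspase-3/7 activation measured as luminescence from Caspase-Glo reagent (1 h, room temperature) after 16 h compound exposure of mouse N2a cells. AC50 values from Hill-equation concentration-response, scaled between DMSO and 10 uM staurosporine.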

[15] = Cellular Toxicity (caspase-3) NIH 3T3 (AID 666)
Outline: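 Caspase-Glo 3/7 luminescence reported caspase activation in 1000 NIH 3T3 cells/well after 16 h compound exposure at 37 C. DMSO set basal and 100 uM tamoxifen set 100% stimulation; concentration-response modeled with the Hill equation for AC50.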

[16] = Cellular Toxicity (caspase-3) Renal Proximal Tubule (AID 667);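 also: cells exposed to compound for 16 hours at 37 °C before detection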
Outline: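 Caspase-Glo 3/7 read-out, rat primary kidney proximal tubule cells. Compound exposure 16 h, 37 °C; detection after 1 h at RT. Activity scaled to DMSO and 10 uM staurosporine.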

[17] = qHTS Assay for Identification of Small Molecule Antagonists for NFkB Signaling Pathway (AID 895; active = well fitted inhibition curve with a large enough effect in the signal ratio, with a control signal flat, not every such curve was filed as active; the % refers to the signal ratio)
Outline: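 NFkB-bla ME-180 cervical carcinoma cells with beta-lactamase reporter under NFkB response element; compounds added, then TNF alpha at 10 pM final (EC50), 5 h at 37 C. LiveBLAzer substrate 2 h, room temperature; emission 460/530 nm at 405 nm excitation.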

[18] = biological target: Cytochrome P450 2C9 (Homo sapiens) (UniProt P11712); experiment: qHTS Assay for Inhibitors and Substrates of Cytochrome P450 2C9 (AID 883); also: potency is read from the fitted curve at half-maximal effect; nearly all actives have a fitted effect of over 60% in size
Chain of Cytochrome P450 2C9 (Homo sapiens) (P11712 whole entry, looked up): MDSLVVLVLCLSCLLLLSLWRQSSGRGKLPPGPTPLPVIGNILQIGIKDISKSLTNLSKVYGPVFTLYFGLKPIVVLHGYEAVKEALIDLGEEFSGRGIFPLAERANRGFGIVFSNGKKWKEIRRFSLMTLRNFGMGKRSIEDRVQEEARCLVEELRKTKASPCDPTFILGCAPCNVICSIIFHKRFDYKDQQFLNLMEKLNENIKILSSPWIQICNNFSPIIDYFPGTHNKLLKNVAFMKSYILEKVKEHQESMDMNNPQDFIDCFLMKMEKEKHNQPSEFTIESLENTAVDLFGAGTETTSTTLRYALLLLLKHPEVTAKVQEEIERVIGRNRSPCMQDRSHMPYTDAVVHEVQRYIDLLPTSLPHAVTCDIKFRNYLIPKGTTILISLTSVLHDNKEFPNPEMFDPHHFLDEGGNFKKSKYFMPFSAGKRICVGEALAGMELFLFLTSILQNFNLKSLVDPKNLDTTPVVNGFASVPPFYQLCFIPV
Outline: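 A luminogenic readout tracked human CYP2C9 (10nM) converting deoxyluciferin (100uM, at KM) in 25mM KPO4 during 60 min at 37C with regenerated NADPH. Values normalized to 57uM sulphaphenazole as complete inhibition.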

[19] = biological target: Cytochrome P450 3A4 (Homo sapiens) (UniProt P08684); experiment: qHTS Assay for Inhibitors and Substrates of Cytochrome P450 3A4 (AID 884); also: nearly all actives have a fitted effect of over 50% in size
Outline: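 Luminescent readout of luciferin produced by CYP3A4 (20 nM) dealkylation of Luciferin-PPXE, 25 uM (its KM). NADPH-driven reaction ran 60 min at RT after 10 min compound preincubation; data scaled to 57 uM ketoconazole as 100% inhibition.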

For `CCN(CC)CCNC(=O)c1cc(Br)c(N)cc1OC`, the outcome [1] was “inactive”.
For `CN1CCC(OC(c2ccccc2)c2ccccc2)CC1`, the outcome [1] was “inactive”.
With `CN1CCC[C@@H]1CCO[C@](C)(c1ccccc1)c1ccc(Cl)cc1` the outcome [1] was “inactive”, the outcome [2] was “inactive” and the outcome [3] was “inactive”.
For `CCN(CC)CCNC(=O)COc1ccc(OC)cc1`, the outcome [1] was “inactive”.
For `CC(C)(C)NC[C@H](O)COc1cccc2c1CCCC2=O`, the outcome [1] was “inactive”.
For `CCOc1ccc(NC(C)=O)cc1`, the outcome [1] was “inactive”, the outcome [4] was “inactive” and the caspase-3 activation [5] was -0.173%. The outcome [6] was “inactive”, the outcome [7] was “inactive” and the outcome [8] was “inactive”. The outcome [9] was “inactive”, the outcome [10] was “inactive” and the outcome [11] was “inactive”. For the same compound, the Potency [12] was “inactive”, the outcome [13] was “inactive” and the outcome [14] was “inactive”. The outcome [15] was “inactive” and the outcome [16] was “inactive”.
In the case of `CCc1oc2ccccc2c1C(=O)c1cc(Br)c(O)c(Br)c1`, the outcome [1] is reported as “inactive”.
With `CCOC(=O)c1ccc(N)cc1` the outcome [1] was “inactive” and the outcome [3] was “inactive”.
For `COc1ccc(C(=O)c2ccccc2O)c(O)c1`, the outcome [1] was “inactive”.
In the case of `CN=C(N)NCCC[C@H](N)C(=O)O`, the outcome [1] is reported as “inactive”, the outcome [2] is reported as “inactive” and the outcome [17] is reported as “inactive”.
With `O=C1C(=O)c2ccccc2C(O)=C1C1CCC(c2ccc(Cl)cc2)CC1` (stereo not given) the outcome [1] was “inactive”, the Potency [18] was 2 µM (active) and the Potency [19] was “inactive”.
For `O=C(O)CCc1nc2ccccc2[nH]1`, the outcome [1] was “inactive”.
With `COc1ccc(C(=O)c2ccccc2)c(O)c1` the outcome [1] was “inactive”, the outcome [4] was “inactive” and the caspase-3 activation [5] was 25.4%. For the same compound, the outcome [6] was “inactive”, the outcome [7] was “inactive” and the outcome [8] was “inactive”. For the same compound, the outcome [9] was “inactive”, the outcome [10] was “inactive” and the outcome [11] was “inactive”. For the same compound, the Potency [12] was “inactive”, the outcome [13] was “inactive” and the outcome [14] was “inactive”. The outcome [15] was “inactive”, the outcome [16] was “inactive” and the Potency [19] was “inactive”.
In the case of `CN1CCc2cccc3c2[C@H]1Cc1ccc(O)c(O)c1-3`, the outcome [1] is reported as “inactive”.
With `O=C1C(CCS(=O)c2ccccc2)C(=O)N(c2ccccc2)N1c1ccccc1` (stereo not given) the outcome [1] was “inactive” and the outcome [3] was “inactive”.
